Assay in all cases: NCI-60 one-dose screen, 48 h (100 = growth as untreated, 0 = no growth, -100 = all killed)
Conditions in all cases: 10 µM unless noted

Assay [1] has as its system HCT-15 colon.
Assay [2] deals with HT29 colon.
Assay [3] relates to SNB-75 CNS.
Assay [4] relates to SNB-19 CNS.
In assay [5] the test system is PC-3 prostate.
For assay [6], the system named is SK-MEL-5 melanoma.
In assay [7] the test system is UACC-62 melanoma.
The subject of assay [8] is LOX IMVI melanoma.
Assay [9] deals with SK-MEL-28 melanoma.

Among the data in PubChem BioAssay (NCI) are growth values, retold here.

About 83,000 compounds went through this panel and 20% of them were active in at least one assay; those are over-represented in the sample as a whole.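 Method: cells in 96-well plates; compound added at one concentration; 48 h incubation; percent growth measured; values under 10 scored active.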 Values without a mark were called inactive. The source made the active and inactive calls.

As to `COc1cc(/C=C/C(=O)c2ccc(O)c(CN3CCN(c4cc5c(cc4F)c(=O)c(C(=O)O)cn5C4CC4)CC3)c2)cc(OC)c1OC`, the growth in assay [1] was 19.3%; in [2] it was 10.3%; in assay [3], 57.7%; in assay [4] it was 75.7%; in assay [5], 47.1%; in assay [6] it was 64%. The figures for the growth in [7], in [8] and in [9] were 59.9%, 20.7% and 59.3%, respectively.

For `CCCN1CCN(c2ccc3nc(-c4ccc5nc(-c6ccc(OCC)cc6)[nH]c5c4)[nH]c3c2)CC1`, the growth in assay [1] was -56.5% (active); in assay [2], -69% (active); in assay [3], 50.3%; in assay [4] it was 62%; in assay [5], -69.5% (active); in assay [6] it was 28.9%. Also, the growth in [7] is 51.4%; in assay [8], -95% (active); in assay [9], 48.4%.

With `COc1ccc(-c2nc3ccc(-c4nc5ccc(N6CCN(c7ccncc7)CC6)cc5[nH]4)cc3[nH]2)cc1OC`, the growth in [1] is 88.7%; in [2], 22.6%; in assay [3] it was 52.8%; in assay [4], 40.9%; in assay [5], 54.8%; in assay [6], 14.1%. Also, the results for the growth in [7], in assay [8] and in assay [9] were 17.5%, 16.9% and 19.1%, respectively.

In the case of `COc1cc2nc(N3CCCC3)nc(NCCc3ccccc3)c2cc1OC`, the growth was -55.1% (active) in assay [1]; 5.28% (active) in [2]; 93.5% in [3]; 87.6% in assay [4]; 67% in [5]; 90.3% in [6]. In addition, the growth in [7] is 94.7%; in assay [8], -74.8% (active); in assay [9], 88.6%.

With `O=C1/C(=C/c2cn(-c3ccccc3)nc2-c2ccccc2)SC(=S)N1CCc1ccccc1`, the growth in assay [1] is 106%; in assay [2] it was 104%; in [3], 71.9%; in assay [4], 99%; in assay [5], 100%; in assay [6], 101%. The growth in [7] is 98%; in assay [8], 99.3%; in assay [9], 118%.

For the compound `N#Cc1c(-c2ccc(Cl)cc2)nc(NN=Cc2ccco2)nc1N1CCOCC1`, the growth was 80.3% in [1]; 87% in assay [2]; 10.3% in assay [3]; 80% in assay [4]; 68.3% in assay [5]; 80.9% in [6]. Moreover, the growth in assay [7] is 58.2%; in [8] it was 78.7%; in assay [9], 65.9%.

As to `Cc1cc(N2CCOCC2)nc(NCc2cc(Nc3ccnc4cc(Cl)ccc34)ccc2F)n1`, the growth in assay [1] is -81.9% (active); in [2], -28.5% (active); in assay [3], -20.3% (active); in assay [4], -22.9% (active); in assay [5], -30% (active); in assay [6], -98.3% (active). Besides, the growth in [7] was -83.6% (active); in [8] it was -68.4% (active); in assay [9], -73.1% (active).

Regarding `O=S(=O)(Nc1ccc(I)cc1F)c1ccc(-c2cnc(C3CC3)o2)cc1`, the growth in [1] was 25.5%; in [2] it was 15.9%; in assay [3], 15.4%; in assay [4], 62.8%; in assay [5], 68%; in [6], 62.8%. For the same compound, the results for the growth in assay [7], in assay [8] and in assay [9] were 32.8%, 52.5% and 61.7%, respectively.

In the case of `COc1cccc(-c2nn(C(C)(C)C)cc2-c2ccnc(NCCCNS(=O)(=O)c3cccc4ccccc34)c2)c1`, the growth in assay [1] is 108%; in assay [2], 103%; in [3], 71.2%; in assay [4] it was 100%; in [5], 106%; in assay [6], 100%. Besides, the growth is 108% in assay [7], 99.8% in assay [8] and 112% in assay [9].

In the case of `COc1ccc(CCNc2nc(SC)nc(-c3cccc([N+](=O)[O-])c3)c2C#N)cc1OC`, the growth in assay [1] is 90.9%; in assay [2], 93.6%; in assay [3], 61.8%; in [4], 71.9%; in [5], 75.2%; in assay [6], 88.2%. The growth was 80.8% in assay [7], 88.6% in [8] and 91.8% in assay [9].

On to `Cc1ccc(NS(=O)(=O)c2ccc(-c3cnc(C4CC4)o3)cc2)cc1C`, for which the growth in [1] was 19.5%; in assay [2] it was -10.4% (active); in assay [3] it was -7.43% (active); in assay [4] it was 46.8%; in assay [5], 22.7%; in [6], -3.9% (active). For the same compound, the growth in [7] was 24.1%; in assay [8], 39.4%; in [9], 66%.

With `N#Cc1c(-c2ccc(Cl)cc2)nc(N=Nc2c(O)[nH]c3ccc(Cl)cc23)nc1N1CCOCC1`, the growth is 100% in assay [1]; 107% in assay [2]; 68.7% in [3]; 101% in [4]; 99.2% in assay [5]; 97.3% in assay [6]. Moreover, the growth in assay [7] was 93.7%; in [8], 83.2%; in assay [9] it was 101%.

In the case of `CON1C(=O)CC[C@]2(C)[C@H]3CC[C@@H]4C([C@@]5(C)CCC(=O)O5)CC[C@@]4(C)[C@]3(C)CC[C@H]2C1(C)C` (stereo partly drawn), the growth is 99.8% in assay [1]; 94.6% in assay [2]; 71.5% in assay [3]; 96.5% in [4]; 87.4% in [5]; 98.4% in [6]. For the same compound, the values for the growth in assay [7], in assay [8] and in [9] were 87.2%, 95.1% and 107%, respectively.

`Cn1c(=O)c2c(nc3n(-c4ccc(Cl)cc4Cl)c(Sc4nc(-c5ccccc5)c(C#N)c(=O)[nH]4)cn23)n(C)c1=O`: the growth in assay [1] was 63.1%; in [2], 57.1%; in [3] it was -5.62% (active); in assay [4], 24.7%; in assay [5], 75.7%; in assay [6], 90.4%. Further, the growth in [7] was 63.2%; in [8], 33.5%; in [9] it was 87.8%.

`COc1cccc(-c2nn(C(C)(C)C)cc2-c2ccnc(NCCCNS(=O)(=O)c3ccc(C)cc3)c2)c1`: the growth is 107% in assay [1]; 105% in assay [2]; 69.8% in [3]; 102% in assay [4]; 102% in assay [5]; 100% in [6]. For the same compound, the growth in assay [7] is 107%; in assay [8], 99.5%; in assay [9], 112%.

For the compound `COC(=O)[C@]12CCC(C)(C)C[C@H]1[C@H]1C(=O)C[C@@H]3[C@@]4(C)c5c([nH]c6ccccc6c5=O)C(C)(C)[C@@H]4CC[C@@]3(C)[C@]1(C)CC2`, the growth in [1] is 46.5%; in [2], 45.4%; in [3], 65%; in assay [4] it was 75.3%; in assay [5] it was 36.6%; in [6], 12.4%. The growth in assay [7] was 54.5%; in assay [8] it was 58.3%; in assay [9], 68%.

In the case of `COc1cc(/C=C/C(=O)c2c(C)oc3nc[nH]c(=O)c23)cc(OC)c1OC`, the growth in assay [1] is 49.3%; in [2] it was 90.7%; in assay [3], 78%; in assay [4], 93.6%; in assay [5] it was 83.4%; in assay [6], 89.9%. Also, the growth in assay [7] was 87%; in [8], 66.2%; in assay [9], 93.9%.

`C=C(C)[C@@H]1CC[C@]2(C(=O)OC)CC[C@]3(C)[C@H](CC[C@@H]4[C@@]5(C)C/C(=C/c6cccc(I)c6)C(=O)C(C)(C)[C@@H]5CC[C@]43C)[C@@H]12`: the growth in [1] was 99.3%; in assay [2], 107%; in assay [3], 89.2%; in [4], 94%; in assay [5], 96%; in [6], 99%. Further, the figures for the growth in [7], in assay [8] and in assay [9] were 96.5%, 91.9% and 104%, respectively.

`CC(C)C1=C[C@@]23CC[C@@H]4[C@](C)(CCC[C@@]4(C)C(=O)N4CCCNCC4)[C@H]2C[C@@H]1[C@H]1C(=O)CCC(=O)[C@H]13`: the growth in [1] is 97.5%; in [2], 108%; in assay [3] it was 63.5%; in assay [4] it was 99.5%; in assay [5] it was 93%; in assay [6] it was 97.7%. Moreover, the figures for the growth in assay [7], in assay [8] and in assay [9] were 98.2%, 92.1% and 109%, respectively.

With `C=CC(=O)Nc1cccc(-c2nc(SC)nc(Nc3ccccc3OC)c2C#N)c1`, the growth in assay [1] is 16.9%; in assay [2] it was 2.25% (active); in [3] it was 24.4%; in assay [4], 74.5%; in assay [5], 31.9%; in assay [6], 66.7%. Further, the results for the growth in [7], in [8] and in assay [9] were 75%, 16.9% and 50.8%, respectively.

Take `O=C(/C=C/c1cccc(Cl)c1)c1ccc(O)c(CN2CCN(c3cc4c(cc3F)c(=O)c(C(=O)O)cn4C3CC3)CC2)c1`: the growth is 17.5% in assay [1]; 4.36% (active) in assay [2]; 28.7% in assay [3]; 35.9% in assay [4]; 19.9% in assay [5]; 24.5% in assay [6]. The growth in [7] was 34.9%; in assay [9], 58.8%.

`O=S(=O)(Nc1ccc(Br)c(Cl)c1)c1ccc(-c2cnc(C3CC3)o2)cc1`: the growth in assay [1] was 20.7%; in assay [2], -15.3% (active); in assay [3], -5.71% (active); in assay [4], 35%; in [5] it was 23.9%; in assay [6], 10.2%. Moreover, the growth was 30.1% in assay [7] and 57.9% in assay [9].

Consider `COc1cc2nc(N3CCCC3)nc(Nc3ccccc3)c2cc1OC`, for which the growth was -42.6% (active) in assay [1]; -71% (active) in assay [2]; 99.5% in assay [3]; 49.9% in assay [4]; 29.4% in assay [5]; -97.8% (active) in assay [6]. In addition, the values for the growth in [7], in [8] and in assay [9] were -76.1% (active), -92.6% (active) and -91.3% (active), respectively.

Consider `Cc1nc2ccccc2n1C(=O)C[C@@H]1NC(=S)NC1=O`, for which the growth in [1] was 93%; in [2], 105%; in assay [3] it was 74.1%; in [4], 98.3%; in assay [5] it was 105%; in assay [6], 100%. The growth was 97.1% in assay [7], 95.3% in assay [8] and 99.2% in assay [9].

For `CN(C)S(=O)(=O)c1ccc(S(=O)(=O)Nc2cccc(Cl)c2N2CCCCC2)cc1`, the growth is 79.9% in assay [1]; 91.8% in assay [2]; 64.2% in assay [3]; 84.9% in assay [4]; 60.3% in assay [5]; 80.7% in assay [6]. The growth in [7] was 57.8%; in [9], 59.9%.

Consider `CC1=NN(c2nc(-c3ccc(Cl)cc3)c(C#N)c(N3CCOCC3)n2)C(=O)C1`, for which the growth in assay [1] is 89.3%; in [2], 94.1%; in assay [3], 56.5%; in assay [4], 94.6%; in [5], 98.5%; in [6], 94.3%. For the same compound, the growth in assay [7] was 13.8%; in assay [8], 75.5%; in assay [9], 33.1%.

Turning to `O=C(N/N=C/c1c[nH]c2ccccc12)c1cc(-c2ccccc2)on1`, the growth in [1] is 71.2%; in assay [2], 102%; in assay [3], 67%; in assay [4], 89.8%; in assay [5], 88%; in [6], 91.3%. Moreover, the growth in assay [7] was 62.8%; in assay [9] it was 106%.

For the compound `CSc1nc(Nc2cccc(NC(=O)/C(C#N)=C/c3c(Cl)cccc3Cl)c2)c(C#N)c(-c2cccc([N+](=O)[O-])c2)n1`, the growth in [1] is 28.9%; in assay [2], 49.2%; in assay [3], 47.5%; in assay [4] it was 72.5%; in assay [5] it was 45.1%; in [6], 49.6%. Besides, the growth in assay [7] was 33.2%; in assay [8] it was 2.43% (active); in assay [9] it was 76.7%.
